# Calls of active or inactive are those of the source. Cut-off read from the data, not from the text of the source, unless noted: active = inhibition above about 80%; inactive = the rest.
# Columns and labels:
# [1] = growth inhibition, single agents and combos, LFS_MB_1R, cell-based, cisplatin or BGB combos, synergistic combos for chromothripsis tumors (AID 1671452); settings: LFS_MB_1R medulloblastoma cells, measured here: combination with cisplatin, at 5 µM, stronger effect = higher value;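 note: cells exposed for 96 hours before readout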
# [2] = growth inhibition, single agents and combos, HTB85, cell-based, BGB or cisplatin IC20 combos, synergistic combos for chromothripsis tumors (AID 1671453); settings: HTB85 osteosarcoma cells, drug combinations, stronger effect = higher value;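 note: cells exposed for 96 hours before readout; 0% = vehicle DMSO and 100% = high DMSO killing control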
# [3] = growth inhibition, single agents and combos, CRL2098, cell-based, BGB or cisplatin IC20 combos, synergistic combos for chromothripsis tumors (AID 1671454); settings: CRL2098 osteosarcoma cells, drug combinations, stronger effect = higher value;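 note: cells exposed for 96 h before readout; 0% = vehicle DMSO and 100% = killing by high DMSO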
# [4] = growth inhibition, single agents and combos, HD-MB03, cell-based, BGB or cisplatin IC20 combos, synergistic combos for chromothripsis tumors (AID 1671455; in the data active = inhibition above about 83%;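 note: 0% = vehicle DMSO and 100% = high DMSO as cytotoxic control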); settings: HD-MB03 medulloblastoma cells, stronger effect = higher value
# [5] = growth inhibition, single agents and combos, UWB1.289, cell-based, BGB or cisplatin combos, synergistic combos for chromothripsis tumors (AID 1671456); settings: UWB1.289 ovarian carcinoma cells, stronger effect = higher value;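 note: cells exposed to compound for four days; 0% = vehicle DMSO and 100% = killing by high DMSO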
# [6] = growth inhibition, single agents and combos, LFS_MB_2R, cell-based, cisplatin combos, synergistic combos for chromothripsis tumors (AID 1671457); settings: LFS_MB_2R medulloblastoma cells, stronger effect = higher value;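 note: cells exposed to compound for four days before readout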
# [7] = growth inhibition, MDA-MB-436, cell-based, BGB or cisplatin combos, synergistic combos for chromothripsis tumors (AID 1671458; call rule not given here;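 note: cells exposed for 96 hours; 0% = vehicle DMSO and 100% = killing by high DMSO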); settings: MDA-MB-436 breast carcinoma growth inhibition, drug combinations, stronger effect = higher value
# [8] = UWB1.289_BRCA1 ovarian cancer growth, cell-based, BGB or cisplatin combinations (AID 1671459); settings: UWB1.289 BRCA1 ovarian carcinoma, drug combinations, stronger effect = higher value
# [9] = drug combination toxicity in non-malignant astrocytes – cell-based, BGB or cisplatin IC20 combos, cytotoxicity control for chromothriptic childhood tumor combination screen (AID 1671460); settings: Human astrocytes, viability inhibition, drug combinations, at 0.5 µM, stronger effect = higher value;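 note: cells exposed to compounds for 96 hours before viability readout; 0% = vehicle and 100% = killing control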
# [10] = BT084 cell growth, single and combined drugs, ICGC_MB145, cisplatin and BGB IC40 combos (AID 1671461); settings: BT084 medulloblastoma cells, drug combinations, stronger effect = higher value;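 note: cells exposed to drugs for 96 hours; 0% = vehicle DMSO and 100% = high DMSO full killing control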
# [11] = RCMB18 cell growth, single agent and combined, cisplatin and BGB IC40 combos (AID 1671462); settings: RCMB18 medulloblastoma cells, stronger effect = higher value;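 note: cells exposed to compound for four days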
# [12] = CRL1545 cell growth, single agent and combined, cisplatin and BGB IC20 combos (AID 1671464); settings: CRL1545 osteosarcoma cells, stronger effect = higher value;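 note: cells exposed to compound for 96 hours before readout; 0% = vehicle DMSO and 100% = high DMSO killing control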
# [13] = measured here: combination with cisplatin, at 0.5 µM
smiles,measurement,setting,value
Cc1c2ccncc2c(C)c2c1[nH]c1ccccc12,inhibition,[1],99.2%
same,inhibition,[2]; at 0.5 µM,-6.03% (inactive)
same,inhibition,"[2]; measured here: with BGB IC20, at 0.5 µM",-6.83%
same,inhibition,"[2]; measured here: with BGB IC20, at 5 µM",36.4%
same,inhibition,"[2]; measured here: with cisplatin IC20, at 0.5 µM",-14.1%
same,inhibition,"[2]; measured here: with cisplatin IC20, at 5 µM",40.2%
same,inhibition,"[2]; single agent, at 5 µM",51.7%
same,inhibition,[3]; at 0.5 µM,-3.13% (inactive)
same,inhibition,"[3]; measured here: combination with BGB at IC20, at 0.5 µM",-26.6%
same,inhibition,"[3]; measured here: combination with cisplatin at IC20, at 0.5 µM",16.5%
same,inhibition,[4]; at 0.5 µM,21.3% (inactive)
same,inhibition,"[4]; measured here: combo with BGB at IC20, at 0.5 µM",32.4%
same,inhibition,"[4]; measured here: combo with cisplatin at IC20, at 0.5 µM",9.33%
same,inhibition,[5]; at 0.5 µM,18% (inactive)
same,inhibition,"[5]; measured here: inhibition with BGB combination, at 0.05 µM",-8.89%
same,inhibition,"[5]; measured here: inhibition with cisplatin combination, at 0.05 µM",-1.5%
same,inhibition,[6]; at 0.5 µM,-5.42% (inactive)
same,inhibition,[6]; [13],15.1%
same,inhibition,"[6]; measured here: combination with cisplatin, at 5 µM",95.3%
same,inhibition,[7]; at 0.5 µM,-9.97% (inactive)
same,inhibition,"[7]; measured here: BGB combination, at 0.5 µM",-20.5%
same,inhibition,"[7]; measured here: BGB combination, at 5 µM",24.1%
same,inhibition,"[7]; measured here: cisplatin combination, at 0.5 µM",-26.7%
same,inhibition,"[7]; measured here: cisplatin combination, at 5 µM",24.1%
same,inhibition,"[8]; BGB combination, concentration series, at 5 µM",104%
same,inhibition,[8]; at 0.5 µM,21.4% (inactive)
same,inhibition,"[8]; cisplatin combination, concentration series, at 5 µM",113%
same,inhibition,[9],13.8% (inactive)
same,inhibition,[9]; measured here: combo with BGB IC20,4.66%
same,inhibition,[9]; measured here: combo with cisplatin IC20,-5.08%
same,inhibition,[10]; at 0.5 µM,48.9% (inactive)
same,inhibition,"[10]; cisplatin combination, at 0.5 µM",60.2%
same,inhibition,"[10]; cisplatin combination, at 5 µM",49.9%
same,inhibition,"[10]; measured here: BGB IC40 combination 0.05 uM, at 0.05 µM",16.8%
same,inhibition,"[10]; single agent, at 5 µM",44.6%
same,inhibition,[11]; at 0.5 µM,14.6% (inactive)
same,inhibition,"[11]; cisplatin combo, at 5 µM",91.5%
same,inhibition,"[11]; measured here: BGB IC40 combination, at 0.05 µM",1.25%
same,inhibition,[11]; [13],-51.3%
same,inhibition,"[11]; single agent, at 5 µM",70.8%
same,inhibition,[12]; at 0.5 µM,-40.6% (inactive)
same,inhibition,"[12]; measured here: with BGB IC20 combination, at 0.5 µM",-33.3%
same,inhibition,"[12]; measured here: with cisplatin IC20 combination, at 0.5 µM",-46.6%
same,inhibition,"[12]; single agent, at 0.05 µM",-12.4%
same,inhibition,"[12]; single agent, at 5 µM",68.6%
